Data from PubChem BioAssay AID1347420 (Sanford-Burnham Center for Chemical Genomics, 2020).
Among all 1,300 compounds or so, about 980 (75%) were called active. Not shown: some 4% with an inconclusive outcome. Some of the results follow. Unmarked numbers belong to inactive results.

molecular target: Sulfhydryl oxidase 1 (Homo sapiens) (UniProt O00391); assay: QSOX1 enzyme inhibitors, primary screen, biochemical, HyperBlu H2O2 luminescence, HTS (AID 1347420); settings: recombinant QSOX1, HyperBlu H2O2 luminescence; at 12.5 µM; stronger effect = higher value; active = any value above zero; note: values above 100% were filed as inconclusive
Sequence (O00391 whole entry, looked up): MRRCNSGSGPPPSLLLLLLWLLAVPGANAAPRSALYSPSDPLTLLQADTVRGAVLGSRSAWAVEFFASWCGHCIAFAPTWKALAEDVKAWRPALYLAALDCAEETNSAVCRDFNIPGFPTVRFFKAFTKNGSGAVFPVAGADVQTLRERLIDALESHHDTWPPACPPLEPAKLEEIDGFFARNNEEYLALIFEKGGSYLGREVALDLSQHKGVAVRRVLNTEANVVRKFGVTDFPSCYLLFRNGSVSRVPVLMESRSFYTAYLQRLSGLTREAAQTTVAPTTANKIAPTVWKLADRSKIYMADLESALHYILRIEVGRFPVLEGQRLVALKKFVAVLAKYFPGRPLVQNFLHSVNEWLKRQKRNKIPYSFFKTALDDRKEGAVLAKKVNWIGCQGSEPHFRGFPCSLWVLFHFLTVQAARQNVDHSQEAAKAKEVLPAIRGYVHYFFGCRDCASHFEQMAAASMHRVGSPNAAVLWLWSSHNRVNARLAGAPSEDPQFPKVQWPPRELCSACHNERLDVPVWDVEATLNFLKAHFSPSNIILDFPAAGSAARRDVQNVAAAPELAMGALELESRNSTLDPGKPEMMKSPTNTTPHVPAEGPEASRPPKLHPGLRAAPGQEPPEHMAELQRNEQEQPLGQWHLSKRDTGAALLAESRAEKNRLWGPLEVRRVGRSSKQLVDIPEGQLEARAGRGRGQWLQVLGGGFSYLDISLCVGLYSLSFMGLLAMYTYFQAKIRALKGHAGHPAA

SMILES	inhibition
O=[N+]([O-])c1cccc2cn[nH]c12	16.8% (active)
C[C@]12CCC(=O)C=C1CC[C@@H]1[C@@H]2[C@@H](O)C[C@@]2(C)[C@H]1CC[C@]2(O)C(=O)CO	9% (active)
COc1cc([C@@H]2c3cc4c(cc3[C@@H](O[C@@H]3O[C@@H]5CO[C@@H](C)O[C@H]5[C@H](O)[C@H]3O)[C@H]3COC(=O)[C@H]23)OCO4)cc(OC)c1O	31.7% (active)
c1ccc([C@H]2CN3CCSC3=N2)cc1	10.2% (active)
NCCCC(=O)O	25.9% (active)
CCC(C)N(C)C(=O)c1cc2ccccc2c(-c2ccccc2Cl)n1 (stereo not drawn)	14% (active)
Cc1cc2c(C(C)C)c(O)c(O)c(C=O)c2c(O)c1-c1c(C)cc2c(C(C)C)c(O)c(O)c(C=O)c2c1O	74.3% (active)
COc1ccc(CCN(C)CCCC(C#N)(c2cc(OC)c(OC)c(OC)c2)C(C)C)cc1OC (stereo not drawn)	17% (active)
C=C1N=C(N=NC2=C(S(=O)(=O)[O-])[C+]=C(S(=O)(=O)[O-])[C+]=C2)[C+](COP(=O)([O-])O)C(C=O)=C1O	6.1% (active)
O=C1NC(=O)/C(=C/c2ccc3nccnc3c2)S1	5.7% (active)
O=c1oc(Cl)c(Cl)c2ccccc12	15% (active)
COc1cc2nc(N(C)CCCNC(=O)C3CCCO3)nc(N)c2cc1OC (stereo not drawn)	0.2% (active)
O=C(O)/C=C/C(O)c1ccc(Cl)cc1 (stereo not drawn)	-40.2%
N=S(=O)([O-])Cc1noc2c1C=C[C+]=C2	9.3% (active)
CC1CCN=C(N)S1 (stereo not drawn)	29.6% (active)
CNc1cc(NS(=O)(=O)c2ccc(N)cc2)nc(NC)n1	1.3% (active)
N[C@@H](COP(=O)(O)O)C(=O)O	1.7% (active)
C[C@H]1c2cccc(O)c2C(O)=C2C(=O)[C@]3(O)C(O)=C(C(N)=O)C(=O)[C@@H](N(C)C)[C@@H]3[C@@H](O)[C@@H]21	39.9% (active)
CC(N)C1CCC(C(=O)Nc2ccncc2)CC1 (stereo not drawn)	23% (active)
O=C(O)CCC(C(=O)O)N1C(=O)c2ccccc2C1=O (stereo not drawn)	-7.5%
Clc1ccccc1C(c1ccccc1)(c1ccccc1)n1ccnc1	-1.8%
CC(=O)Oc1ccccc1C(=O)O	12.4% (active)

SMILES	inhibition
CCN1CCC[C@H]1CNC(=O)c1c(O)c(Cl)cc(Cl)c1OC	14.4% (active)
CN1CC(O)C(O)C(O)C1CO (stereo not drawn)	11.1% (active)
C[N+](C)(C)CCOP(=O)(O)OP(=O)([O-])OC[C@H]1O[C@@H](n2ccc(N)nc2=O)C(O)[C@H]1O (stereo partly drawn)	20.6% (active)
CCN(CC)CCNC(=O)c1cc(Cl)c(N)cc1OC	2.2% (active)
CCCOC(=O)c1c(-c2ccccc2)nc(CC)c(C(=O)SCC)c1CCC	-2.7%
CN1CCc2cccc3c2C1Cc1ccc(O)c(O)c1-3 (stereo not drawn)	73.2% (active)
CSc1ccc2c(c1)C(N1CCN(C)CC1)Cc1ccccc1S2 (stereo not drawn)	1.3% (active)
C=CCN1CCc2cc(O)c(O)cc2C(c2ccccc2)C1 (stereo not drawn)	76.8% (active)
OC[C@H]1O[C@@H](n2cnc3c(NC4CCCCC4)ncnc32)[C@H](O)[C@@H]1O	19.1% (active)
O=c1cc(O)cc(/C=C/c2ccc(O)c(O)c2)o1	84.2% (active)
COCc1nc2c([nH]1)c(=O)n(C)c(=O)n2CC(C)C	3% (active)
O=C1O/C(=C/Br)CCC1c1cccc2ccccc12 (stereo not drawn)	-10.8%
Brc1c(NC2=NCCN2)ccc2nccnc12	21.8% (active)
O=P(O)(O)C(Cl)(Cl)P(=O)(O)O	-4.1%
CC(COc1ccccc1)N(CCCl)Cc1ccccc1 (stereo not drawn)	-3.7%
COc1cc(OC)c(/C=C2/C(=O)Nc3ccccc32)c(OC)c1	44.2% (active)
CCCCNc1ccc(C(=O)OCCN(C)C)cc1	9.2% (active)
CN(C)C/C=C(/c1ccc(Br)cc1)c1cccnc1	-9.2%
NC(=O)C(=O)O	11% (active)
CC(C)N(CCC(=O)c1ccc2ccccc2c1)Cc1ccccc1	5.9% (active)
Fc1ccc([C@@H]2CCNC[C@H]2COc2ccc3c(c2)OCO3)cc1	15.8% (active)
